From PubChem BioAssay AID1159580 (chemical genetic matrix, 2015)
Hit rate of the full screen: of about 5,500 compounds, about 2,000 (36%) were called active. Inconclusive results (about 18%) are left out. No stated cut-off is given here; in the data, active means normalized growth mostly below about 0.91 (no sharp cut-off); inconclusive means no clear call, values can overlap the other calls; inactive means mostly above about 0.92. The list shows a part of the results.

Assay: chemical genetic growth profiling, strain panel (AID 1159580);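 further: tested at 20 µM; growth read once vehicle control cultures reached saturation at 30 °C; 1 = growth at the plate median or of vehicle wells; lower values mean less growth of the strain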
Conditions: growth OD

Measured: normalized growth

CCC1(c2ccccc2)C(=O)NCNC1=O
inactive: S. cerevisiae deletion strains, locus YJR075W, strain HOC1, hits give low values 1.01 | S. cerevisiae deletion strains, locus YKL009W, strain mrt4, hits give low values 0.998 | S. cerevisiae deletion strains, locus YKL068W, hits give low values 0.997 | S. cerevisiae deletion strains, locus YKL085W, strain MDH1 (second series), hits give low values 0.996 | S. cerevisiae deletion strains, locus YKL085W, strain MDH1, hits give low values 0.996 | S. cerevisiae deletion strains, locus YKL160W, strain elf1, hits give low values 1.02 | S. cerevisiae deletion strains, locus YKL190W, strain CNB1, hits give low values 1.01 | S. cerevisiae deletion strains, locus YKR001C, strain vps1, hits give low values 0.995 | S. cerevisiae deletion strains, locus YKR026C, strain gcn3, hits give low values 0.978 | S. cerevisiae deletion strains, locus YKR091W, strain srl3, hits give low values 0.999 | S. cerevisiae deletion strains, locus YLL001W, strain dnm1, hits give low values 1.02 | S. cerevisiae deletion strains, locus YLL026W, hits give low values 1 | S. cerevisiae deletion strains, locus YLL041C, strain sdh2, hits give low values 1.01 | S. cerevisiae deletion strains, locus YLR027C, strain aat2, hits give low values 1.01 | S. cerevisiae deletion strains, locus YLR039C, strain RIC1, hits give low values 0.971 | S. cerevisiae deletion strains, locus YLR058C, strain SHM2, hits give low values 1.01 | S. cerevisiae deletion strains, locus YLR102C, strain apc9, hits give low values 0.996 | S. cerevisiae deletion strains, locus YLR113W, strain HOG1, hits give low values 0.993 | S. cerevisiae deletion strains, locus YLR221C, strain rsa3, hits give low values 1.01 | S. cerevisiae deletion strains, locus YLR258W, strain gsy2, hits give low values 1.01 | S. cerevisiae deletion strains, locus YLR262C, strain YPT6 (second series), hits give low values 1.03 | S. cerevisiae deletion strains, locus YLR262C, strain YPT6, hits give low values 0.995 | S. cerevisiae deletion strains, locus YLR268W, strain sec22, hits give low values 0.981 | S. cerevisiae deletion strains, locus YLR320W, strain mms22, hits give low values 1.02 | S. cerevisiae deletion strains, locus YLR330W, strain CHS5, hits give low values 1.01 | S. cerevisiae deletion strains, locus YLR342W, strain FKS1 (second series), hits give low values 1.01 | S. cerevisiae deletion strains, locus YLR342W, strain FKS1, hits give low values 1.03 | S. cerevisiae deletion strains, locus YLR357W, strain rsc2, hits give low values 1.02 | S. cerevisiae deletion strains, locus YLR370C, strain arc18, hits give low values 1.01 | S. cerevisiae deletion strains, locus YLR371W, strain rom2, hits give low values 1 | S. cerevisiae deletion strains, locus YLR384C, strain iki3, hits give low values 1.01 | S. cerevisiae deletion strains, locus YLR418C, strain cdc73, hits give low values 0.992 | S. cerevisiae deletion strains, locus YML016C, strain PPZ1, hits give low values 1 | S. cerevisiae deletion strains, locus YML032C, strain rad52, hits give low values 0.992 | S. cerevisiae deletion strains, locus YML120C, strain ndi1, hits give low values 1.01 | S. cerevisiae deletion strains, locus YML124C, strain tub3, hits give low values 0.995 | S. cerevisiae deletion strains, locus YMR058W, strain fet3, hits give low values 0.995 | S. cerevisiae deletion strains, locus YMR078C, strain ctf18, hits give low values 1 | S. cerevisiae deletion strains, locus YMR125W, strain sto1, hits give low values 0.979 | S. cerevisiae deletion strains, locus YMR129W, hits give low values 0.99 | S. cerevisiae deletion strains, locus YMR205C, strain PFK2, hits give low values 1.02 | S. cerevisiae deletion strains, locus YMR223W, strain ubp8, hits give low values 0.995 | S. cerevisiae deletion strains, locus YMR231W, strain pep5, hits give low values 1.01 | S. cerevisiae deletion strains, locus YMR263W, strain SAP30, hits give low values 0.982 | S. cerevisiae deletion strains, locus YMR307W, strain GAS1, hits give low values 0.998 | S. cerevisiae deletion strains, locus YNL067W, strain RPL9B, hits give low values 1.01 | S. cerevisiae deletion strains, locus YNL071W, strain lat1, hits give low values 1 | S. cerevisiae deletion strains, locus YNL128W, strain TEP1, hits give low values 1.02 | S. cerevisiae deletion strains, locus YNL153C, strain GIM3, hits give low values 1.13 | S. cerevisiae deletion strains, locus YNL175C, strain NOP13, hits give low values 0.997 | S. cerevisiae deletion strains, locus YNL183C, strain NPR1, hits give low values 0.975 | S. cerevisiae deletion strains, locus YNL197C, strain WHI3, hits give low values 0.976 | S. cerevisiae deletion strains, locus YNL209W, strain ssb2, hits give low values 1.01 | S. cerevisiae deletion strains, locus YNL224C, strain SQS1, hits give low values 1 | S. cerevisiae deletion strains, locus YNL233W, strain BNI4, hits give low values 1 | S. cerevisiae deletion strains, locus YNL248C, strain rpa49, hits give low values 1.01 | S. cerevisiae deletion strains, locus YNL250W, strain rad50, hits give low values 0.998 | S. cerevisiae deletion strains, locus YNL271C, strain bni1, hits give low values 0.993 | S. cerevisiae deletion strains, locus YNL298W, strain CLA4, hits give low values 1.01 | S. cerevisiae deletion strains, locus YNL307C, strain MCK1, hits give low values 0.995 | S. cerevisiae deletion strains, locus YNL322C, strain KRE1 (second series), hits give low values 1.01 | S. cerevisiae deletion strains, locus YNL322C, strain KRE1, hits give low values 1 | S. cerevisiae deletion strains, locus YNR049C, strain mso1, hits give low values 1 | S. cerevisiae deletion strains, locus YNR052C, strain pop2, hits give low values 0.998 | S. cerevisiae deletion strains, locus YOL006C, strain TOP1, hits give low values 0.989 | S. cerevisiae deletion strains, locus YOL012C, strain htz1 0.947 | S. cerevisiae deletion strains, locus YOL147C, strain pex11, hits give low values 0.988 | S. cerevisiae deletion strains, locus YOR001W, strain rrp6, hits give low values 0.981 | S. cerevisiae deletion strains, locus YOR061W, strain CKA2, hits give low values 1 | S. cerevisiae deletion strains, locus YOR069W, strain VPS5, hits give low values 1.01 | S. cerevisiae deletion strains, locus YOR070C, strain gyp1, hits give low values 1.01 | S. cerevisiae deletion strains, locus YOR080W, strain dia2, hits give low values 1.01 | S. cerevisiae deletion strains, locus YOR083W, strain WHI5 (second series), hits give low values 1 | S. cerevisiae deletion strains, locus YOR083W, strain WHI5, hits give low values 1.02 | S. cerevisiae deletion strains, locus YOR106W, strain vam3, hits give low values 1.01 | S. cerevisiae deletion strains, locus YOR136W, strain idh2, hits give low values 1 | S. cerevisiae deletion strains, locus YOR144C, strain elg1, hits give low values 0.992 | S. cerevisiae deletion strains, locus YOR184W, strain ser1, hits give low values 1.01 | S. cerevisiae deletion strains, locus YOR231W, strain MKK1, hits give low values 1 | S. cerevisiae deletion strains, locus YOR265W, strain rbl2, hits give low values 1 | S. cerevisiae deletion strains, locus YOR270C, strain vph1, hits give low values 1.02 | S. cerevisiae deletion strains, locus YOR290C, strain snf2, hits give low values 1.01 | S. cerevisiae deletion strains, locus YOR316C, strain cot1, hits give low values 0.996 | S. cerevisiae deletion strains, locus YPL051W, strain arl3, hits give low values 1.01 | S. cerevisiae deletion strains, locus YPL055C, strain LGE1, hits give low values 1.01 | S. cerevisiae deletion strains, locus YPL078C, strain atp4, hits give low values 0.994 | S. cerevisiae deletion strains, locus YPL106C, strain sse1, hits give low values 1.01 | S. cerevisiae deletion strains, locus YPL240C, strain hsp82, hits give low values 0.992 | S. cerevisiae deletion strains, locus YPL241C, strain CIN2, hits give low values 1.01 | S. cerevisiae deletion strains, locus YPL256C, strain CLN2, hits give low values 1 | S. cerevisiae deletion strains, locus YPR119W, strain clb2, hits give low values 0.996 | S. cerevisiae deletion strains, locus YPR141C, strain kar3, hits give low values 0.989 | S. cerevisiae deletion strains, locus YPR163C, strain tif3, hits give low values 0.994 | S. cerevisiae deletion strains, locus YPR167C, strain met16, hits give low values 0.995 | S. cerevisiae deletion strains, strain wtn01, hits give low values 0.991 | S. cerevisiae strains, strain wild type, hits give low values 1.01
